From PubChem BioAssay (NCATS)
Inconclusive results are not listed. Calls of active or inactive are those of the source. The call rests on the fitted dose curve; in most records, active means well fitted cell-killing curve with a large enough effect; inconclusive means small, poorly fitted or top-dose-only effect, or effect the other way; inactive means flat fitted curve, though single readings scatter.

Test system: Tov112D
Experiment: Primary qHTS to identify gynecologic anti-cancer compounds using libraries of approved drugs and bioactive compounds (AID 1345084); further: nearly all actives have a fitted effect of over 55% in size
Conditions: Gynecologic cancer cell panel viability, ATPlite luminescence, 48 h; series mostly up to 57.5 µM; activity change, negative = cytotoxicity: at the top concentration
Summary of the method: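 Cytotoxicity screen measuring ATP content by luciferase luminescence. Each compound is applied at five concentrations for 48 h at 37 C with 5% CO2.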
On the % scale 0 is the no-effect control and ±100 the full control effect; potency means the concentration at half of the fitted maximal effect.

SMILES	activity change, negative = cytotoxicity	Potency
Cc1ccc(CN2CCNCC2)cc1NC(=O)CNc1ccc(F)c(F)c1	13.7% (inactive)	–
CNC(=O)c1ccc(-c2cnc3ncc(Cc4ccc5ncccc5c4)n3n2)cc1F	8.59% (inactive)	–
CCOc1ccccc1OCCNC(C)Cc1ccc(OC)c(S(N)(=O)=O)c1 (stereo not given)	2.66% (inactive)	–
N#Cc1c(O)c2c(-c3ccc(-c4ccccc4O)cc3)csc2[nH]c1=O	18% (inactive)	–
CN(C1CCc2c(c3ccccc3n2CC(=O)O)C1)S(=O)(=O)c1ccc(F)cc1 (stereo not given)	–	inactive
CCCn1c(=O)c2[nH]c(-c3cnn(Cc4cccc(C(F)(F)F)c4)c3)nc2n(CC)c1=O	12.7% (inactive)	–
O=C(O)Cn1nnc(-c2cc(N3CCC(Oc4cc(F)ccc4Br)CC3)no2)n1	-5.64% (inactive)	–
COc1ccc2c(c1)CC[C@@H](CN(C)CC(=O)O)[C@H]2c1ccccc1	9.43% (inactive)	–
CC(C)(C)c1cc(NC(=O)Nc2ccc(-c3cn4c(n3)sc3cc(OCCN5CCOCC5)ccc34)cc2)no1	-3.22% (inactive)	–
Cc1ccc(NC(=O)C2(c3ccc4c(c3)OC(F)(F)O4)CC2)nc1-c1cccc(C(=O)O)c1	8.32% (inactive)	–
CC(O)C1C(=O)N2C(C(=O)O)=C(SC3CNC(C(=O)N(C)C)C3)C(C)C12 (stereo not given)	2.34% (inactive)	–
O=C(c1cncc(Br)c1)N1CCC(N2CCCC2)CC1	3.53% (inactive)	–
CCNC(=O)Nc1ccc2ncc(Nc3ccc(C)cc3)nc2n1	4.66% (inactive)	–
Cc1c(Cn2c(C)nc3c(C(=O)O)cc(N4CCOCC4)cc32)cccc1C(F)(F)F	7.35% (inactive)	–
CCCCCCCCCC(=O)N[C@@H](Cc1c[nH]c2ccccc12)C(=O)N[C@H](CC(N)=O)C(=O)N[C@@H](CC(=O)O)C(=O)N[C@@H]1C(=O)NCC(=O)N[C@@H](CCCN)C(=O)N[C@@H](CC(=O)O)C(=O)N[C@H](C)C(=O)N[C@@H](CC(=O)O)C(=O)NCC(=O)N[C@H](CO)C(=O)N[C@@H]([C@@H](C)CC(=O)O)C(=O)N[C@@H](CC(=O)c2ccccc2N)C(=O)O[C@@H]1C	13.6% [at 25.3 µM] (inactive)	–
CCCCCN(CCC12CC3CC(CC(C3)C1)C2)C(=O)NCCCc1ccncc1	-0.94% (inactive)	–
O=C1CCC[C@@H]2[C@H]3CCC[N+]4([O-])CCC[C@@H](CN12)[C@@H]34 (stereo not given in full)	4.69% (inactive)	–
Clc1cccc(-n2nnnc2NCc2ccccc2Oc2ccccn2)c1Cl	8.61% (inactive)	–
CCCNC(=O)Nc1ccc(Oc2ncnc3cc(OC)c(OC)cc23)cc1Cl	0.929% (inactive)	–
CNC(=O)c1ccc(N2C(=S)N(c3cnc(C#N)c(C(F)(F)F)c3)C(=O)C23CCC3)cc1F	0.442% (inactive)	–
C[C@]12CC[C@H](O)CC1=CCC1C2CC[C@]2(C)C(n3cnc4ccccc43)=CCC12 (stereo not given in full)	14.4% (inactive)	–
Clc1cccc(-c2nnnn2Cc2cccnc2)c1Cl	-3.22% (inactive)	–
CC(=O)c1c(C)c2cnc(Nc3ccc(N4CCNCC4)cn3)nc2n(C2CCCC2)c1=O	-4.97% [at 6.55 µM] (inactive)	–
CC(C)c1noc(N2CCC(COc3ccc(-c4ccc(S(C)(=O)=O)cc4)nc3)CC2)n1	-11.6% (inactive)	–
COc1cc2c(Oc3ccc(NC(=O)C4(C(=O)Nc5ccc(F)cc5)CC4)cc3F)ccnc2cc1OCCCN1CCOCC1	–	12.6 µM (active)
